Consider 7 compounds from PubChem BioAssay (EPA / NIEHS).

Activity calls are given as the source filed them. The calls were made as follows: active = hit-call score of the fitted dose curve at least 0.9, where 1 is the maximum; inactive = score below 0.9.

Test [1] is described as follows: ATG_CRE_CIS: Attagene CIS-FACTORIAL HepG2 Assay for human cAMP Responsive Element (CRE) binding protein 3 (AID 2282926). The conditions noted are these: HepG2 CRE cis-reporter, Attagene multiplexed mRNA; actives raise or lower the signal. In outline: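 Multiplexed transcription-unit reporters transfected into HepG2; 24 h dosing; RT-PCR/capillary electrophoresis fluorescence read-out; bidirectional fit vs DMSO.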

Test [2] deals with CCAAT/enhancer-binding protein beta (Homo sapiens) (UniProt P17676). The test can be described thus: ATG_C_EBP_CIS: Attagene CIS-FACTORIAL HepG2 Assay for human CCAAT/Enhancer Binding Protein (C/EBP) beta (AID 2282927). The conditions noted are these: HepG2 Attagene cis-factorial transcription factor reporter; actives raise or lower the signal. In outline:
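Transiently transfected HepG2 (MRTU library, endogenous TF-driven promoters); 24 h dosing; total RNA → oligo(dT) RT → PCR → 6-FAM primer extension → HpaI digest → CE; fit bidirectionally vs DMSO.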

Test [3] can be described thus: ATG_CMV_CIS: Attagene CIS-FACTORIAL HepG2 Assay for human CMV (Internal Marker) (AID 2282928).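 Also: endpoint acts as a background internal control marker rather than a target.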 The conditions noted are these: HepG2 CMV promoter reporter, transcription factor profiling; actives raise or lower the signal. In outline: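 Cell system: HepG2, transiently transfected multiple reporter units under cis promoters. Exposure: 24 h. Detection: RT-PCR, FAM labeling, HpaI digestion, capillary electrophoresis. Analysis: bidirectional, DMSO baseline.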

Test [4] can be described thus: ATG_DR4_LXR_CIS: Attagene CIS-FACTORIAL HepG2 Assay for human Liver X Receptor (LXR), DR4 submotif (AID 2282929). To be noted: HepG2 Attagene DR4 cis-reporter, mRNA transcription; actives raise or lower the signal. In outline:
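Endogenous factor activity at a DR4 cis-element is read as reporter mRNA in transiently transfected HepG2 cells. Exposure lasts 24 h; transcripts are amplified, fluorescently labelled and sized by capillary electrophoresis, with DMSO as baseline.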

Test [5] in a line: ATG_AP_1_CIS: Attagene CIS-FACTORIAL HepG2 Assay for human Activator Protein 1 (AP-1) (AID 2282931). To be noted: HepG2 Attagene cis-factorial AP-1 reporter mRNA; actives raise or lower the signal. In outline: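 Fluorescence of labelled PCR fragments separated by capillary electrophoresis gives reporter mRNA levels. HepG2 with transfected cis-regulated reporter units, 24 h exposure; DMSO serves as baseline for bidirectional curve fits.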

Test [6] can be described thus: ATG_AP_2_CIS: Attagene CIS-FACTORIAL HepG2 Assay for human Activator Protein 2 (AP-2) (AID 2282932). To be noted: HepG2 AP-2 cis-reporter, Attagene transcription factor profiling; actives raise or lower the signal. In a few lines:
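Multiplexed mRNA reporter assay in HepG2: cis-regulated units report endogenous factor activity after 24 h treatment. Fluorescence from capillary electrophoresis of RT-PCR products gives the signal, with DMSO as baseline.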

The target in test [7] is Retinoic acid receptor alpha (Homo sapiens) (UniProt P10276). The test can be described thus: ATG_DR5_RAR_CIS: Attagene CIS-FACTORIAL HepG2 Assay for human Retinoic Acid Receptor Alpha (RARE), DR5 submotif (AID 2282934).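 As to AC50: reporter responds to endogenous RAR alpha beta and gamma in HepG2 not RARA alone.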 The conditions noted are these: HepG2 Attagene cis-factorial RARE DR5 reporter, mRNA; actives raise or lower the signal. In a few lines: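 Read-out: DR5-driven reporter transcript measured by RT-PCR, 6-FAM primer extension, HpaI digest and capillary electrophoresis. Human HepG2 liver cells carry transiently transfected cis-element reporter constructs; dosing lasts 24 h. Gain or loss of signal fitted against DMSO baseline.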
Chain of Retinoic acid receptor alpha (Homo sapiens) (P10276 whole entry, looked up): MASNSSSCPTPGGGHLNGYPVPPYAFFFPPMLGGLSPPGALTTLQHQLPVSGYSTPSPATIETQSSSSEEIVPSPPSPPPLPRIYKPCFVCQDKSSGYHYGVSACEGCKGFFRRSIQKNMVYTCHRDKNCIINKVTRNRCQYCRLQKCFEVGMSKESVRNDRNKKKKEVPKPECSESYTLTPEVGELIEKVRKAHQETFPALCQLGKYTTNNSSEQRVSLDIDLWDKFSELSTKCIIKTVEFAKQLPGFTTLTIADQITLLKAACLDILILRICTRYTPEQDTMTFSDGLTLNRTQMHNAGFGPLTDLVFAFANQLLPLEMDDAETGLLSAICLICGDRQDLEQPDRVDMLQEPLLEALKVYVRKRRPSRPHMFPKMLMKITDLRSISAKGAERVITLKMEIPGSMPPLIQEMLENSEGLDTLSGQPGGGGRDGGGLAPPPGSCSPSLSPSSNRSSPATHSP

For test [8], the target named is Transcription factor E2F1 (Homo sapiens) (UniProt Q01094). The test can be described thus: ATG_E2F_CIS: Attagene CIS-FACTORIAL HepG2 Assay for human E2F Transcription Factor 1 (AID 2282935). To be noted: HepG2 Attagene cis-reporter, E2F reporter RNA transcripts; actives raise or lower the signal. In outline: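 Measures reporter transcript levels via RT-PCR with capillary electrophoresis detection in HepG2 cells harboring cis-regulated reporter units; 24 h post-dose; bidirectional curve fitting with DMSO as baseline.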
Chain of Transcription factor E2F1 (Homo sapiens) (Q01094 whole entry, looked up): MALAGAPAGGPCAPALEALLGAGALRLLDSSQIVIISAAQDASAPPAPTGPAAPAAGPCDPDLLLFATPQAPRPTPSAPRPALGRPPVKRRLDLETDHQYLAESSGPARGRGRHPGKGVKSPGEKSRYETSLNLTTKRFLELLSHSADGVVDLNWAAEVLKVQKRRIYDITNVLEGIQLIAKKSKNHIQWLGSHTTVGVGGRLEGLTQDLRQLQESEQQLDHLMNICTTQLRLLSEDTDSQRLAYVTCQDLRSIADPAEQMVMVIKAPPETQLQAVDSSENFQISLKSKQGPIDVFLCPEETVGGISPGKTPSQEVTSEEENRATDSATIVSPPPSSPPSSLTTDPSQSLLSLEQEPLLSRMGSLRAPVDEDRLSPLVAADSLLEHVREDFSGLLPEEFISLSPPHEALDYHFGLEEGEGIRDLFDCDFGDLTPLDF

Test [9] in a line: ATG_E_Box_CIS: Attagene CIS-FACTORIAL HepG2 Assay for human Enhancer Box (E-box) (AID 2282936). To be noted: HepG2 E-box cis-reporter transcription, actives raise or lower the signal. In a few lines:
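First, HepG2 cells receive multiple cis-regulated reporter constructs by transient transfection. Next, chemicals are applied for 24 h. Finally, reporter mRNA is quantified via RT-PCR and capillary electrophoresis, with DMSO as baseline.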

Test [10] can be described thus: ATG_M_61_CIS: Attagene CIS-FACTORIAL HepG2 Assay for M61 Transcription Factor (Internal Marker) (AID 2282937). The conditions noted are these: HepG2 Attagene CIS-FACTORIAL M61 internal marker reporter; actives raise or lower the signal. In outline: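 This endpoint serves as an internal background control within a multiplexed HepG2 cis-reporter panel. Cells are exposed for 24 h; reporter mRNA is amplified, fluorescently labelled and sized by capillary electrophoresis, with DMSO as negative control.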

The nature of test [11]: ATG_EGR_CIS: Attagene CIS-FACTORIAL HepG2 Assay for human Early Growth Response 1 (EGR1) (AID 2282938). To be noted: HepG2 Attagene CIS-FACTORIAL EGR reporter mRNA; actives raise or lower the signal. In outline:
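HepG2, transient MRTU transfection (cis promoters), 24 h compound. RNA → RT (oligo-dT) → PCR → 6-FAM labelling → HpaI cut → CE fluorescence. Bidirectional fit, DMSO baseline.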

Test [12] is described as follows: ATG_M_19_CIS: Attagene CIS-FACTORIAL HepG2 Assay for M19 Transcription Factor (Internal Marker) (AID 2282939). To be noted: HepG2 Attagene CIS-FACTORIAL M19 internal marker reporter; actives raise or lower the signal. In a few lines: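 Internal marker readout, fitted in both directions against DMSO, from HepG2 cells carrying transfected cis-element reporter constructs; RT-PCR and capillary electrophoresis of reporter mRNA after 24 h exposure.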

Test [13] can be described thus: ATG_ERE_CIS: Attagene CIS-FACTORIAL HepG2 Assay for Estrogen Response Element (ERE) (AID 2282940). To be noted: HepG2 ERE cis-reporter, Attagene RNA transcript; actives raise or lower the signal. In a few lines:
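After 24 h compound treatment, RNA from transfected HepG2 cells was reverse-transcribed, reporter cDNA PCR-amplified, FAM-labelled, HpaI-cut and resolved by capillary electrophoresis. ERE-driven cis reporter transcripts reflect endogenous factors; gain or loss scored against DMSO.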

Test [14] in a line: ATG_Ets_CIS: Attagene CIS-FACTORIAL HepG2 Assay for human Erythroblast Transformation Specific (ETS) (AID 2282941). The conditions noted are these: HepG2 ETS cis-reporter transcription, actives raise or lower the signal. In a few lines:
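After transient cis-reporter transfection, HepG2 cells receive test chemical for 24 h. Reporter mRNA levels, measured by RT-PCR and capillary electrophoresis fluorescence, are analysed bidirectionally relative to the DMSO baseline.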

Test [15] concerns the target Hepatocyte nuclear factor 3-beta (Homo sapiens) (UniProt Q9Y261). The test can be described thus: ATG_FoxA2_CIS: Attagene CIS-FACTORIAL HepG2 Assay for human Forkhead box A2 (FOXA2) (AID 2282942). To be noted: HepG2 cis-reporter transcription factor activity, 24 h; actives raise or lower the signal. In a few lines: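 Cells: HepG2, transient multiplex reporter transfection. Exposure 24 h. Detection: reporter-specific RT-PCR, fluorescent labelling, restriction digest, capillary electrophoresis. Analysis: bidirectional curve fit, DMSO as negative control.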

Test [16] can be described thus: ATG_FoxO_CIS: Attagene CIS-FACTORIAL HepG2 Assay for human Forkhead box O (FoxO) (AID 2282943). The conditions noted are these: HepG2 Attagene cis-reporter, FoxO element, mRNA; actives raise or lower the signal. In a few lines:
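Read-out: fluorescence of 6-FAM-labelled reporter cDNA fragments resolved by capillary electrophoresis. Transiently transfected HepG2 cells were dosed for 24 h; activity fitted in both directions relative to DMSO controls.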

Test [17] is described as follows: ATG_GATA_CIS: Attagene CIS-FACTORIAL HepG2 Assay for human GATA Binding Protein (AID 2282944). To be noted: HepG2 GATA cis-element reporter, Attagene multiplex mRNA; actives raise or lower the signal. In outline: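 Reporter transcripts from a GATA cis-regulated unit, among multiplexed reporters in transfected HepG2 cells, were measured by RT-PCR with capillary electrophoresis after 24 h dosing. Induction or loss scored relative to DMSO.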

Test [18] is described as follows: ATG_GLI_CIS: Attagene CIS-FACTORIAL HepG2 Assay for human Zinc Finger Protein GLI1 (AID 2282945). The conditions noted are these: HepG2, Attagene cis-factorial reporter mRNA, GLI element; actives raise or lower the signal. In outline: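 Transiently transfected HepG2 cells report endogenous transcription factor activity via cis-element-driven reporter units. After 24 h compound exposure, reporter mRNA was measured by RT-PCR with capillary electrophoresis; bidirectional fitting against DMSO baseline.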

Test [19] concerns the target Aryl hydrocarbon receptor (Homo sapiens) (UniProt P35869). The test can be described thus: ATG_Ahr_CIS: Attagene CIS-FACTORIAL HepG2 Assay for human Aryl Hydrocarbon Receptor (Ahr) (AID 2282930). To be noted: HepG2 AhR cis-factorial reporter transcription; actives raise or lower the signal. In a few lines: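 Read-out: reporter mRNA quantified by RT-PCR with fluorescent primer extension and capillary electrophoresis. Human HepG2 liver cells carried transfected cis-promoter reporter units and were exposed to chemical for 24 h; gain or loss fitted relative to DMSO.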

Chain of CCAAT/enhancer-binding protein beta (Homo sapiens) (P17676 whole entry, looked up): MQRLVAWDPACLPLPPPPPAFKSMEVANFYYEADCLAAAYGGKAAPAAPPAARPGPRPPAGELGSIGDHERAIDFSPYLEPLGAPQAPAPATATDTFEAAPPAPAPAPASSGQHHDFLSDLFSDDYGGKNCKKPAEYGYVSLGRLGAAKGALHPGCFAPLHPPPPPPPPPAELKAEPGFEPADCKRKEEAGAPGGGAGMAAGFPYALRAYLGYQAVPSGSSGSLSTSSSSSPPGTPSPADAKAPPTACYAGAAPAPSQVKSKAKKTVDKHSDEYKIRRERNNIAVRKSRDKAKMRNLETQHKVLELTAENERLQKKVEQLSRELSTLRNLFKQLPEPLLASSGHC
Chain of Aryl hydrocarbon receptor (Homo sapiens) (P35869 whole entry, looked up): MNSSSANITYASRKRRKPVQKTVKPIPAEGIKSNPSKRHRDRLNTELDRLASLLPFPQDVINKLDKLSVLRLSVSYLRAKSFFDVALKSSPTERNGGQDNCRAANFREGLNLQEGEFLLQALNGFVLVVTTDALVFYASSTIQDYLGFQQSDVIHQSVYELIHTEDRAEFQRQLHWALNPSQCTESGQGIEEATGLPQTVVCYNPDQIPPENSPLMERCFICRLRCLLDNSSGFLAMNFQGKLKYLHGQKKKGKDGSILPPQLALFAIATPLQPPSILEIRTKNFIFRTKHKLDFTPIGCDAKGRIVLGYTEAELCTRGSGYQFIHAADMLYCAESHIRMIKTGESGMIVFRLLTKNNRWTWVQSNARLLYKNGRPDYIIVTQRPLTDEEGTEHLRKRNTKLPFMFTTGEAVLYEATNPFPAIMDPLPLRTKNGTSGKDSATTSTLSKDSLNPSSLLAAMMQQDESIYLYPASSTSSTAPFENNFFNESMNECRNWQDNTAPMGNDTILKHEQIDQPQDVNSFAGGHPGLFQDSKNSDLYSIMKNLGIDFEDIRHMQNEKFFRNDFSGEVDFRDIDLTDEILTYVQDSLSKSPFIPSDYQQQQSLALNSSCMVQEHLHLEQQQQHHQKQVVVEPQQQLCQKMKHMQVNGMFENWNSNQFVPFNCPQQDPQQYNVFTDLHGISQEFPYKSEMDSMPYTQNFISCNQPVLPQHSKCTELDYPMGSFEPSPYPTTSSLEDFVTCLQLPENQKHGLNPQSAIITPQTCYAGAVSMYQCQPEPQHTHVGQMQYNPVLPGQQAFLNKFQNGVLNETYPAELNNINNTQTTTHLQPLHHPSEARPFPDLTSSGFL
Chain of Hepatocyte nuclear factor 3-beta (Homo sapiens) (Q9Y261 whole entry, looked up): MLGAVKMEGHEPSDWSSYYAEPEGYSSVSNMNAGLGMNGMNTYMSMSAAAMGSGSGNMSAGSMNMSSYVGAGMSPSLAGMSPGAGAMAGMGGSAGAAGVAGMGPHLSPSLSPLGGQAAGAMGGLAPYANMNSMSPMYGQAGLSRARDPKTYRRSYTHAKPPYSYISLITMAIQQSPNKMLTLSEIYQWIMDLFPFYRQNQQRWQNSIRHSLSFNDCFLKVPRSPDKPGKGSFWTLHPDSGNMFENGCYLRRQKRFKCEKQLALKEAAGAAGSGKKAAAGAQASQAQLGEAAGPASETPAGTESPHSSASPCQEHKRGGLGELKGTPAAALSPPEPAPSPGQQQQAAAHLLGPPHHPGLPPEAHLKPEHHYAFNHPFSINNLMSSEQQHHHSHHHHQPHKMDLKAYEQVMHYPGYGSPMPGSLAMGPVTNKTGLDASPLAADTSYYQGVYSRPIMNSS

`c1ccc2c(c1)Nc1ccccc1S2`: the result in test [1], in [2], in [4], in test [5], in test [6] and in [7] was inactive. The compound was classed as inactive in test [8], in [9], in [10], in test [11], in test [12] and in test [14]. Further, the compound was classed as inactive in test [15], in [16], in test [17] and in test [18]. The AC50 in test [3] was 21.3 µM (active); in test [13], 16.2 µM (active).

In the case of `COP(=O)(CCC(=O)NCO)OC`, the result in [1], in test [2], in [3], in test [4], in test [19] and in [5] was inactive. Further, the call in test [6], in test [7], in test [8], in [9], in test [10] and in [11] was inactive. Besides, the result in test [12], in test [13], in [14], in test [15], in test [16] and in test [17] was inactive. For the same compound, the compound was called inactive in [18].

As to `O=[N+]([O-])c1ccccc1`, the result in test [1], in test [2], in test [3], in test [4], in [19] and in test [5] was inactive. Further, the call in [6], in [7], in test [8], in test [9], in test [10] and in test [11] was inactive. Further, the compound was classed as inactive in test [12], in test [14], in test [15], in test [16], in test [17] and in test [18]. In addition, the concentration at half-maximal activity (AC50) in test [13] was 52.7 µM (active).

For `ClC1=C(Cl)C2(Cl)C3C(Cl)C(Cl)CC3C1(Cl)C2(Cl)Cl` (centres undefined), the result in [1], in test [2], in test [6], in test [8], in test [10] and in test [12] was inactive. The compound was called inactive in test [14], in [15], in test [16], in test [17] and in test [18]. Moreover, the AC50 is 48.8 µM (active) in [3]; 18.1 µM (active) in test [4]; 48.1 µM (active) in [5]; 1.27 µM (active) in test [7]; 52.3 µM (active) in test [9]; 25.2 µM (active) in test [11]. Also, the AC50 in [13] is 11.2 µM (active).

`CNC(=O)Oc1ccc(N(C)C)c(C)c1`: the compound was called inactive in [1], in test [2], in test [3], in [4], in test [19] and in [5]. The compound was called inactive in test [6], in test [7], in test [8], in test [9], in [11] and in test [12]. In addition, the call in test [13], in test [14], in [15], in [16], in [17] and in [18] was inactive.

`O=S1(=O)OCC2C(CO1)C1(Cl)C(Cl)=C(Cl)C2(Cl)C1(Cl)Cl` (centres undefined): the AC50 was 171 µM (active) in test [1]; 8.33 µM (active) in [4]; 2.9 µM (active) in test [19]; 171 µM (active) in test [7]; 26.5 µM (active) in test [9]; 179 µM (active) in [11]. Also, the values for the AC50 in [13] and in [18] were 1.84 µM (active) and 186 µM (active), respectively. Besides, the result in test [2], in test [3], in [5], in test [6], in [8] and in [12] was inactive. The result in [14], in test [15], in test [16] and in [17] was inactive.

As to `Clc1ccc(Oc2ccccc2)cc1`, the outcome in [1], in test [2], in test [3], in [4], in test [19] and in test [5] was inactive. In addition, the compound was called inactive in [6], in [7], in test [8], in test [9], in test [10] and in test [11]. Also, the outcome in test [12], in test [14], in test [15], in [16], in [17] and in [18] was inactive. The half-maximal activity concentration (AC50) in test [13] was 88.4 µM (active).

As a reminder, the AC50 is the concentration at which the activity in the assay is half-maximal.
